HPGD inh: HPGD (human) dehydrogenase inhibition; AID 894; 150,000 compounds, 4.3% hits; Potency, µM, most hits filed as inhibitors; purified HPGD, NADH fluorescence kinetic, PGE2 substrate; P15428; active = well fitted inhibition curve with a large enough effect, not every such curve was filed as active; inconclusive = small, poorly fitted or top-dose-only effect, or another doubt; inactive = no such curve, though single readings can be large or run the other way
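20 nM HPGD preincubated 15 min at room temperature with compound in 50 mM Tris-HCl pH 8, 0.01% Tween 20. Started with 1 mM NAD+ and 30 uM prostaglandin E2; NADH fluorescence (360/450 nm) read 5 times over 30-s intervals, last minus first.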
IMPase Li cell: membrane-permeable IMPase blocker, potentiated with lithium | 210,000 compounds, 0.35% hits | CHO-M1 cells, IP1 TR-FRET (IP-One), carbachol + lithium | AID 1457 | Potency, µM (series often up to 59.4 µM), most hits filed as inhibitors;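 note: IP1 builds up when IMPase is blocked and the TR-FRET signal falls; nearly all actives have a fitted effect of over 50% in size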
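Readout is a homogeneous TR-FRET IP1 immunoassay (Ex 320, Em 665 and 620), where raised cytosolic IP1 lowers signal. Cells were CHO-M1 treated 30 min at 37C with test compounds plus a little lithium; AC50 values came from Hill-equation fitting.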
IMPase inh: cell-permeable inhibitors of inositol monophosphatase (IMPase) | 120,000 tested, under 10 active | CHO-M1 cells, IP1 accumulation, HTRF TR-FRET ratio | inhibition (IP1 accumulation), % at 46.1 µM | AID 901; active = well fitted curve in the direction sought with a large enough effect in the signal ratio, not every such curve was filed as active; inconclusive = small, poorly fitted or top-dose-only effect, or a change in a side signal; inactive = no such curve, though single readings can be large or run the other way; the % refers to the signal ratio;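 note: cells stimulated with carbachol in lithium chloride buffer; higher means more IMPase inhibition seen as more IP1 and lower FRET ratio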
Target sequence (P97697 whole entry, looked up): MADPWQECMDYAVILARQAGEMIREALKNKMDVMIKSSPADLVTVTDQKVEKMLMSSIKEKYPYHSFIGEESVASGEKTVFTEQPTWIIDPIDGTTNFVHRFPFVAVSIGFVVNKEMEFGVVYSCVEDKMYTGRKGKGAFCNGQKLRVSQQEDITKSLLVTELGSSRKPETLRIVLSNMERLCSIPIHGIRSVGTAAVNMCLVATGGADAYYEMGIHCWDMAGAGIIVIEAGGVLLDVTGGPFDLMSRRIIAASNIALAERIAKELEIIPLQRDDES
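Seeded CHO-M1 cells were dosed with compound at up to 46 uM, stimulated with carbachol for 30 min, then lysed in IP-One detection reagents. Higher IP1 lowers the TR-FRET signal.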
PNC inhibitor: perinucleolar compartment assembly inhibition | activity change (PNC), negative = inhibition, % at 10 µM | PC3M PTB-GFP, PNC prevalence imaging, 16 h; hits give low values | 140,000 compounds, 3.1% hits | AID 2417;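 active = readout at or below -70, meaning at least 70% loss of cells showing the perinucleolar compartment, a nuclear body marking cancer cells; inconclusive = readout between -30 and a set limit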
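Read-out is percentage of cells bearing a perinucleolar compartment, from automated 20x imaging of fixed, Hoechst-stained PC3M PTB-GFP cells. Cells were seeded 4 h, then exposed 16 h to compound (23 nl of library stock) in duplicate plates.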
NPSR antag: antagonists of human neuropeptide S receptor cAMP signaling | Potency, µM (titrated, usually from 38.3 µM), usual class: inhibitors | 220,000 compounds, 1% hits | Q6W5P4 | CHO-NPSR cells, cAMP TR-FRET, antagonist mode; note: nearly all actives have a fitted effect of over 50% in size
ALDH1A1 block: inhibitors of human aldehyde dehydrogenase 1A1 | P00352 | Purified ALDH1A1, NADH fluorescence, propionaldehyde substrate | Potency, µM (top dose mostly 75.3 µM), actives largely listed as inhibitors | 220,000 compounds, 7.3% hits | AID 1030; active = well fitted inhibition curve with a large enough effect, not every such curve was filed as active; inconclusive = small, poorly fitted or top-dose-only effect, or another doubt; inactive = no such curve, though single readings can be large or run the other way
Target sequence (P00352 whole entry, looked up): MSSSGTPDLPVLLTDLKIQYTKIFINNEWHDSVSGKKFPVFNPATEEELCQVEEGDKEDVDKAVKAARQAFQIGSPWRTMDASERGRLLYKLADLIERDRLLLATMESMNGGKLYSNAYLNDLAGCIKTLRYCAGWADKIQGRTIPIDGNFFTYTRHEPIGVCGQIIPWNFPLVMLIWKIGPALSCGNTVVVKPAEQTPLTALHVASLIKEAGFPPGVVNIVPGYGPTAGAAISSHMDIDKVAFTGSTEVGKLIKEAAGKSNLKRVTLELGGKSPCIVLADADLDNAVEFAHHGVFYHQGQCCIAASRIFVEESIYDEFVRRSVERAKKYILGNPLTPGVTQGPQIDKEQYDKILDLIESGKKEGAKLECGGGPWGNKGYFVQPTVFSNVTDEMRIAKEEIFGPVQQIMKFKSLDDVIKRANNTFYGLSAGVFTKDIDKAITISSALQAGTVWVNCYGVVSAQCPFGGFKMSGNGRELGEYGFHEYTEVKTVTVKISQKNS
Of the large screens only hits and unclear results are named; the others gave an inactive call. The list is not random: actives were taken first. Their share in the collection is about 11%. Unless noted, calls come from the whole dose curve; as a rule, active = well fitted curve in the direction sought with a large enough effect; inconclusive = small, poorly fitted or top-dose-only effect, or another doubt; inactive = no such curve, though single readings can be large; an effect the other way counts as inactive or inconclusive.

Cc1ccc(C)cc1	none (no result: IMPase inh, PNC inhibitor, NPSR antag)
CCN(CC)S(=O)(=O)c1ccc(C)c(NC(=O)/C=C/c2cccs2)c1	ALDH1A1 block 0.708µM (no result: IMPase inh)
Oc1ccc(Cl)cc1-c1cc(-c2ccccc2Cl)[nH]n1	HPGD inh 7.9µM
Cc1c(C(=O)OCC(C)C)[nH]c2c1C(=O)CC(c1ccco1)C2 (configuration not stated)	PNC inhibitor -88, ALDH1A1 block 11µM
CCOC(=O)N1CCN(c2c(NCCc3ccc(OCC)c(OCC)c3)c(=O)c2=O)CC1	none
O=c1[nH]c2ccccc2cc1-c1noc(-c2cccnc2)n1	HPGD inh inconclusive
O=C(Nc1cccc2ccccc12)C12CC3CC(C1)CC(n1cnc([N+](=O)[O-])n1)(C3)C2	IMPase inh inconclusive
C=C(C)CN=C1SC(C(=O)Nc2sc3c(c2C(=O)OC)CCC3)C(N)=C1C(N)=O (configuration not stated)	HPGD inh inconclusive, ALDH1A1 block 25µM (no result: IMPase inh)
COC(=O)CCC(=O)c1oc2ccccc2c1NC(=O)CCCN1C(=O)c2ccccc2C1=O	none
COc1ccccc1Nc1nc2nonc2nc1N1CCCCC1C (configuration not stated)	none (no result: IMPase inh)
COc1cc(NS(=O)(=O)c2ccc(OC)c(C)c2C)c(OC)cc1Cl	PNC inhibitor -108, NPSR antag 20µM, ALDH1A1 block inconclusive
Nc1ccn(-c2ncc(C(F)(F)F)cc2Cl)c(=O)n1	none (no result: HPGD inh, IMPase inh, PNC inhibitor)
COCC(=O)N(CCc1ccc(OC)c(OC)c1)Cc1nc2ccccc2c(=O)[nH]1	none
Cc1ccc(C2C(C(=O)c3ccco3)=C(O)C(=O)N2c2ncccn2)cc1 (configuration not stated)	none (no result: HPGD inh, IMPase Li cell, IMPase inh, PNC inhibitor)
Cc1cc(=O)c2c(O)c3c(O)cc(O)c4c5c(O)cc(O)c6c(O)c7c(=O)cc(C)c8c1c2c(c34)c(c65)c78	HPGD inh 8.9µM, IMPase Li cell 13µM (no result: IMPase inh, PNC inhibitor, NPSR antag)
COc1ccccc1NC1=CC(=O)CC(c2ccccc2)C1 (configuration not stated)	PNC inhibitor -96 (no result: IMPase inh)
CCOC(=O)c1c(NC(=O)COC(=O)Cn2c(C)nc3ccccc32)sc2c1CCCC2	ALDH1A1 block inconclusive (no result: IMPase inh)
Cn1c(Oc2ccc(F)cc2F)c(C=O)c2ccccc21	ALDH1A1 block inconclusive (no result: HPGD inh, IMPase inh, PNC inhibitor)
CCCCNC(=O)C1CCN(S(=O)(=O)c2c(C)noc2/C=C\c2ccc(OC)cc2)CC1	none
CN(CCO)C(=O)CCC(=O)Nc1ccc(S(N)(=O)=O)cc1	PNC inhibitor -127
Cc1cc(C)c2cc(CN(CCO)Cc3nnnn3Cc3ccccc3)c(=O)[nH]c2c1	ALDH1A1 block 5µM
O=C(COC(=O)c1cccnc1Cl)c1ccccc1	none
CCOC(=O)CSc1nsc(SCC(=O)OCC)c1C#N	PNC inhibitor -100.0
COc1ccccc1NS(=O)(=O)c1cc(NC(C)=O)ccc1N1CCCCC1	NPSR antag inconclusive, ALDH1A1 block 8.91µM (no result: HPGD inh, IMPase inh, PNC inhibitor)
COc1ccc(C2C(C(=O)N3CCOCC3)CCC(=O)N2c2ccc(OC)cc2)cc1 (configuration not stated)	PNC inhibitor inconclusive, ALDH1A1 block 14µM
O=C(CSc1nnc(Cc2ccccc2)o1)N1CCc2ccccc21	none
CCOC(=O)C1CCN(CC(=O)N2C(C)CCCC2C)CC1 (configuration not stated)	ALDH1A1 block 11µM
Cc1nc2c(nnn2Cc2ccccc2)c(=O)[nH]1	none (no result: HPGD inh, IMPase inh, PNC inhibitor)
CC1CCCCN1c1nc2nonc2nc1N1CCCCC1C (configuration not stated)	PNC inhibitor inconclusive, ALDH1A1 block 2.24µM
COc1ccccc1CN(Cc1nc2ccccc2c(=O)[nH]1)C(=O)Nc1ccc(C)cc1	none
COc1ccc(N=C2S/C(=C\c3ccc(OC(C)C(=O)O)c(OC)c3)C(=O)N2CCc2c[nH]c3ccccc23)cc1 (configuration not stated)	ALDH1A1 block 14µM (no result: HPGD inh, IMPase inh, PNC inhibitor)
Cc1ccccc1CSCC(=O)c1c(N)n(CC(C)C)c(=O)n(C)c1=O	ALDH1A1 block 28µM
Cc1ccc(S(=O)(=O)NC(=O)Nc2c(C)n(C)n(-c3ccccc3)c2=O)cc1	none
O=C(c1ccc2c(c1)OCCO2)N1CCCC(CNS(=O)(=O)c2cccs2)C1 (configuration not stated)	ALDH1A1 block 2.2µM (no result: HPGD inh, IMPase inh, PNC inhibitor)
COCCCNC(=O)CN1C(=O)/C(=C\c2ccc(C)cc2)Sc2ccccc21	none (no result: IMPase inh)
COC(=O)COc1ccccc1C(N)=O	none
CCCNC(=O)c1ccccc1NS(=O)(=O)c1ccc2c(c1)OCCO2	HPGD inh inconclusive
O=C(NC(=S)N1CCN(c2ccc([N+](=O)[O-])cc2)CC1)c1ccccc1F	ALDH1A1 block 25.1µM (no result: IMPase inh)
CC(NCC(O)COc1ccc(S(=O)(=O)N2CCOCC2)cc1)c1ccccc1 (configuration not stated)	NPSR antag inconclusive (no result: HPGD inh, IMPase inh, PNC inhibitor)
COc1ccc(OC)c(S(=O)(=O)N2CCN(c3c(C)cccc3C)CC2)c1	ALDH1A1 block 14µM
O=C(c1cnn2c(C(F)(F)F)cc(-c3ccc(Br)cc3)nc12)N1CCOCC1	HPGD inh inconclusive, PNC inhibitor inconclusive
CC(C1CC1)N(C(=O)c1ccccc1O)c1ccccc1 (configuration not stated)	none
O=C(O)CCCn1nc(C(F)(F)F)c2c1CCCCC2	PNC inhibitor -91.6, ALDH1A1 block inconclusive
COc1ccc(NC(=S)Nc2ccccn2)c(OC)c1	NPSR antag inconclusive, ALDH1A1 block inconclusive
Cc1ccc(CCNC(=O)CS(=O)Cc2nc(-c3cccs3)oc2C)cc1 (configuration not stated)	none (no result: HPGD inh, IMPase Li cell, IMPase inh, PNC inhibitor, ALDH1A1 block)
O=C1C(Nc2ccccc2)=C(N2CCCCC2)C(=O)c2ccccc21	ALDH1A1 block 20µM
Cc1ccc(C)c(-n2c(-c3cccnc3)n[nH]c2=S)c1	ALDH1A1 block inconclusive (no result: HPGD inh, IMPase inh, PNC inhibitor)
Cn1nc(C(F)(F)F)c(-c2ccccc2)c1NC(=O)CSCC(=O)O	none (no result: HPGD inh, IMPase Li cell, IMPase inh, PNC inhibitor)
Cc1nc2sccn2c1P(c1c(C)nc2sccn12)c1c(C)nc2sccn12	PNC inhibitor -80
Cc1ccc(NC(=S)Nc2cc(C(=O)O)ccc2N2CC3CC(C2)c2cccc(=O)n2C3)cc1C (configuration not stated)	ALDH1A1 block 28.2µM (no result: HPGD inh, IMPase inh, PNC inhibitor)
CCCC(=O)c1ccc(-c2ccccc2)cc1	HPGD inh 7.1µM

Screening results as filed in PubChem BioAssay.
